Test results published in PubChem BioAssay (NCI).
Compounds without any hit were thinned out: in the full panel of roughly 83,000, 20% have a hit.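 Testing used 96-well plates and a 48-hour single-concentration exposure. Example: -40 means 40% of the starting cells died.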 The source made the active and inactive calls.

These compounds were tested on SNB-19 CNS (assay: NCI-60 one-dose screen, 48 h (100 = growth as untreated, 0 = no growth, -100 = all killed)). Details: 10 µM unless noted.
Experimental: Growth inhibition of the SNB-19 human tumor cell line is measured as a screen for anti-cancer activity. Cells are grown in 96 well plates and exposed to the test compound for 48 hours. Compounds are tested at a single concentration, which is 10^-5 M for most compounds. The reported endpoint is percent growth (GI% or GIPRCNT), where numbers from 0 - 100% represent growth inhibition, and numbers from -100% - 0 represent cell death. For example, a value of 40 represents 60% growth inhibition. A value of 0 means no net growth occurred over the course of the experiment. A value of -40 indicates 40% of cells at the beginning of the experiment died by the end of the experiment. A value of -100 means all cells are dead at the end of the experiment.
NCI-60 Human Tumor Cell Lines Screen was performed using the standard one-dose NCI protocol, which is described in more detail at https://dtp.cancer.gov/discovery_development/nci-60/default.htm.
Compounds with GIPRCNT values below 10 were considered active. Activity score was based on GIPRCNT using the following formula: […]
Score is 0 for GIPRCNT values of 100 or above, 50 for GIPRCNT values of 0, and 100 for GIPRCNT values of -100.
In the case of `CSc1nc(N)c(N=Nc2ccc(S(=O)(=O)Nc3nnc(C)s3)cc2)c(=O)[nH]1`, the growth is reported as 103% (inactive). `O=C(Nc1cc(-c2cccnc2)nc(NCCCN2CCOCC2)n1)c1cc(Br)cc(C(F)(F)F)c1` was tested, and the growth was 69.6% (inactive). In the case of `O=S(=O)(c1ccc(N/N=C\c2ccccc2Cl)cc1)c1ccc(N/N=C/c2ccccc2Cl)cc1`, the growth is reported as 90.4% (inactive). For `CCOC(=O)Nc1ccc2c(c1)/C(=N\NC(=S)NC)c1ccccc1-2`, the growth was 71.8% (inactive). In the case of `Cc1ccc2c(n1)C(=O)C(Cl)=C(Nc1ccc(N3CCN(C)CC3)cc1)C2=O`, the growth is reported as 94.6% (inactive). For `O=C(Nc1cccc(F)c1)c1cc(=O)[nH]c2cc(Br)ccc12`, the growth was 54.7% (inactive). `C=C(C)[C@@H]1CC[C@]2(C(=O)NCCCN)CC[C@]3(C)[C@H](CC[C@@H]4[C@@]5(C)CC[C@H](O)C(C)(C)[C@@H]5CC[C@]43C)[C@@H]12` was tested, and the growth was -29.5% [100 µM] (active). `O=C1NC(=O)C(Cc2ccc(OCc3ccc(-c4cc(F)c(F)c(F)c4)cc3)cc2)S1` (stereo not given) was tested, and the growth was 93.5% (inactive). With `C=C(CC(=O)OC)C(C)=O` the growth was 103% (inactive). For `Cn1cc(-c2noc(-c3cn(C)c4ncc(Br)cc34)n2)c2cc(Cl)ccc21`, the growth was 63% (inactive). In the case of `CN(C)C(=S)Sc1ccc([N+](=O)[O-])cc1[N+](=O)[O-]`, the growth is reported as 83.2% (inactive). For `CCOC(=O)c1cc(C#N)n2ncc3ccccc3c12`, the growth was 91.8% (inactive). With `CCCOc1ccc(-c2nc(-c3ccc(N)cc3)cs2)cc1` the growth was 96.6% (inactive). In the case of `COc1ccc(C=C2c3ccccc3-c3ccccc32)cc1`, the growth is reported as 51.4% (inactive). With `COc1cc2c(c(OC)c1OC)-c1ccc(NNC(N)=S)c(=O)cc1[C@@H](NC(C)=O)CC2` the growth was 42.3% (inactive). In the case of `O=C(O)c1cn(C2CC2)c2cc(N3CCN(Cc4cc(Cl)ccc4O)CC3)c(F)cc2c1=O`, the growth is reported as 60.2% (inactive). In the case of `Cc1ccccc1OC(=O)c1cccc(Cl)c1`, the growth is reported as 109% (inactive). In the case of `NC(=O)c1cccc(-c2ccc(S(=O)(=O)Nc3ccc4c(c3)N(C(=O)C3CC3)CCC4)cc2)c1`, the growth is reported as 48.3% (inactive). `COc1ccc(N(c2nc(-c3ccc([N+](=O)[O-])cc3)cs2)C(C)C)cc1` was tested, and the growth was 89.9% (inactive). With `C=CC1=C(C)C2=NC1=CC1=NC(=CC3=C(C)C4=C(O)C(C(=O)O)C(=C5NC(=C2)C(C)C5CCC(=O)O)C4=N3)C(CC)=C1C` (stereo not given) the growth was 112% (inactive). `O=C(Nc1cc(F)cc2cccnc12)c1cnc(N2CCNCC2)cn1` was tested, and the growth was 87.7% (inactive). With `O=C(Nc1cccnc1)c1ccc2ccc3ccc(C(=O)Nc4cccnc4)nc3c2n1` the growth was 13.2% (inactive). `COC(=O)c1cc2c(=O)[nH]cc3c2c(n1)CCC3` was tested, and the growth was 96.2% (inactive). With `COc1ccc(-c2nc3ccccn3c2/C=C/C(=O)c2cc(OC)c(OC)c(OC)c2)cc1OC` the growth was 29.8% (inactive). For `O=C(Nc1ccc(C(=O)/C=C/c2ccc(N3CCOCC3)cc2)cc1)Nc1ccc([N+](=O)[O-])cc1`, the growth was 98.4% (inactive). In the case of `COc1cc2c(O)n(CCCN3CCOCC3)c3c4cnc5cccc(c(=O)c3c2cc1OC)c54`, the growth is reported as 19.4% (inactive). In the case of `CC(C)c1ccc(/C=N/N=C(N)N)cc1`, the growth is reported as 97.1% (inactive). With `CCCCCCCCCCCCNC(=S)N/N=C/c1ccccc1O` the growth was 80.2% (inactive). In the case of `Cc1cc[n+](CCCCCCCCCC[n+]2ccc(C)cc2)cc1`, the growth is reported as 104% (inactive). In the case of `c1cc2ccc1CNCCN1CCNCc3ccc(cc3)Oc3ccc(cc3)CNCCN(CCNCc3ccc(cc3)O2)CCNCc2ccc(cc2)Oc2ccc(cc2)CNCC1`, the growth is reported as -91.2% (active). `C[C@]12CCc3nc(Nc4ccccc4)sc3C1=CC[C@@H]1[C@@H]2CC[C@]2(C)/C(=N/NC(N)=S)CC[C@@H]12` was tested, and the growth was 62.1% (inactive). For `COCCCNc1nc(NC(=O)c2cc(OC)cc(OC)c2)cc(-c2cccnc2)n1`, the growth was 98.3% (inactive). For `C[C@H]1[C@H](C)CC[C@]2(C(=O)O)CC[C@]3(C)C(=CC[C@@H]4[C@@]5(C)C/C(=C/c6ccco6)C(=O)C(C)(C)[C@@H]5CC[C@]43C)[C@H]12`, the growth was -52.6% [100 µM] (active). With `Nc1nc(SCc2cccc([N+](=O)[O-])c2)c2[nH]cnc2n1` the growth was 91.7% (inactive). `COc1cc2c(cc1OC(C)=O)C(=O)CCCC2` was tested, and the growth was 109% (inactive). With `O=[N+]([O-])c1ccc(O)c(-c2nc3ccccc3s2)c1` the growth was 64.1% (inactive). In the case of `CCOC(=O)c1nn(C2CCCCO2)c2ccc(NC(=O)Cn3nnc4ccccc43)cc12` (stereo not given), the growth is reported as 86.5% (inactive). For `CCCn1ccnc1C(O)c1ccc(OCc2ccccc2)c(OC)c1` (stereo not given), the growth was 82.8% (inactive). `CSc1cccc([N+](=O)[O-])c1` was tested, and the growth was 110% (inactive). `O=c1c2c3c(sc2n2cnnc2n1Cc1ccccc1)CCCC3` was tested, and the growth was 99% (inactive).
